Test results reported in PubChem BioAssay AID1159580 (chemical genetic matrix, 2015).
Screen size: about 5,500 compounds; about 2,000 (36%) were called active. Another 18% or so got no clear call; they are omitted. Cut-off read from the data, not from the text of the source: active = normalized growth mostly below about 0.91 (no sharp cut-off); inconclusive = no clear call, values can overlap the other calls; inactive = mostly above about 0.92. The list shows a part of the results.

Assay: chemical genetic growth profiling, strain panel (AID 1159580);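 note: tested at 20 µM; growth read once vehicle control cultures reached saturation at 30 °C; 1 = growth at the plate median or of vehicle wells; lower values mean less growth of the strain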
Settings: S. cerevisiae deletion strains, growth OD

Measured: normalized growth

CC1CCN(CC[C@H]2CCCN2S(=O)(=O)c2cccc(O)c2)CC1
inactive: locus YAL040C, strain CLN3, active compounds read low 0.99 | locus YCL061C, strain MRC1 (second series), active compounds read low 1 | locus YDR363W, strain ESC2, active compounds read low 0.986 | locus YER002W, strain NOP16, active compounds read low 0.989 | locus YGR078C, strain PAC10, active compounds read low 1.02 | locus YMR263W, strain SAP30, active compounds read low 1 | locus YMR307W, strain GAS1, active compounds read low 1.03 | locus YNL128W, strain TEP1, active compounds read low 1.01 | locus YNL175C, strain NOP13, active compounds read low 1.01 | locus YNL197C, strain WHI3, active compounds read low 1.01 | locus YNL224C, strain SQS1, active compounds read low 1 | locus YNL322C, strain KRE1, active compounds read low 0.984 | locus YOR083W, strain WHI5 (second series), active compounds read low 1.03
